ATG4B inh: ATG4B protease inhibitors, primary screen, biochemical, fluorescence, uHTS | ATG4B cleavage of LC3-PLA2, NBD-HPC fluorescence, 1 h | inhibition, % at 8.33 µM | 340,000 tested, 0.51% active | AID 504462, 2011; in the data active means inhibition above about 40%
Target sequence (Q9Y4P1 whole entry, looked up): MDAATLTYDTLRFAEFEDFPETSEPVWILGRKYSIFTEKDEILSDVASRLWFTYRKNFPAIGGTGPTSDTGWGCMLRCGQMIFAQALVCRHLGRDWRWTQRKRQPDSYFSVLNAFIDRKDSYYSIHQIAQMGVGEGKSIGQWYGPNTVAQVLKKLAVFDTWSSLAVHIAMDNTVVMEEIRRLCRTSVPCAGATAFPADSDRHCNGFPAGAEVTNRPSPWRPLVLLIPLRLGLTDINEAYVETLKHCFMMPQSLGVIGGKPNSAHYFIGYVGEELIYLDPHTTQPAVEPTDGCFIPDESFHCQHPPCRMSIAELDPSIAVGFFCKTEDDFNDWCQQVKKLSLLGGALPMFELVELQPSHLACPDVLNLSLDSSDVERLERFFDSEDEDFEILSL
CFTR F508del cor: F508del CFTR correction, initial screen, CFBE line, single point; CFBE cells, YFP halide quenching; stimulated with forskolin plus potentiator P3; % fluorescence drop versus neutral controls; activity (quench increase), % at 7.58 µM; 350,000 tested, 0.36% active;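 active means mean added fluorescence quench of at least 8% versus neutral control, with both replicates also reaching 8%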;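 further: cells transiently co-express mutant CFTR-F508del with the halide-sensitive YFP; corrector assay measuring rescue of mutant channel to the surface after 24 h compound exposure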
MPTP block: mitochondrial permeability transition pore inhibitors, primary screen, biochemical, isolated mouse mitochondria, absorbance. inhibition, % at 10 µM. AID 602449, 2012. Ca2+ swelling absorbance, 30 min. 360,000 tested, 1.4% active;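 active means inhibition of 50% or more, scaled per plate between neutral and stimulator controls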;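 further: 0% = DMSO wells given calcium and 100% = 1 mM EGTA wells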
SKN-1 block: suppressors of acrylamide-induced Pgst-4::GFP reporter in worms, primary screen, SKN-1 inhibitor project, whole organism, uHTS, GFP/RFP fluorescence ratio, strain VP596; C. elegans VP596 Pgst-4::GFP/RFP ratio, 24 h; inhibition, % at 21.8 µM; 360,000 tested, 0.49% active; AID 624304, 2012;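 active means interference check ratio from 0.5 to 1.5 plus GFP to RFP signal ratio inhibition reaching or exceeding a fixed threshold, cut at about 30% in these data, passing the limit was not always enough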
NRP1-CendR mod: modulators of CendR peptide binding to NRP-1, primary screen, biochemical, fluorescence polarization, uHTS; FAM-RPARPAR peptide binding to NRP-1; Neuropilin-1 (Homo sapiens), O14786; inhibition, % at 25 µM; 360,000 tested, 0.85% active;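 active means inhibition or corrected inhibition above about 18%, plus a signal ratio from 0.5 to 1.5, limit read from the data, passing the limit was not always enough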
MPTP counter: fluorescence retest of MPTP screen hits in isolated mitochondria, single concentration; inhibition, % at 10 µM; membrane potential, Rhodamine 123 fluorescence; shares compounds with MPTP block; AID 624504, 2012; 5,000 tested, 78% active; in the data active means inhibition above about 22%;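 further: 0% = DMSO vehicle and 100% = positive control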
Active calls of the source: *. The list is not random: actives were taken first. Their share in the collection is about 2.7%.

`C[C@H]1CN([C@@H](C)CO)C(=O)Cc2cc(NC(=O)Cc3cn(C)c4ccccc34)ccc2O[C@H]1CN(C)S(=O)(=O)c1ccccc1` gave CFTR F508del cor 0.
For Cc1ccc(C(=O)Nc2cccnc2Cl)cc1Cl the results were ATG4B inh -8, CFTR F508del cor -1, MPTP block 0, SKN-1 block 7 and NRP1-CendR mod 3.
Screening CCN(CC)S(=O)(=O)c1cccc(C(=O)N[C@H](C(=O)Nc2nc3ccc(F)cc3s2)C(C)C)c1 returned ATG4B inh -16, MPTP block 55*, SKN-1 block 8, NRP1-CendR mod -4 and MPTP counter 72*.
For CCOC(=O)c1c(C)[nH]c(C(=O)N/N=C/c2cc([N+](=O)[O-])ccc2O)c1C the results were ATG4B inh 2, CFTR F508del cor 0, MPTP block 56*, SKN-1 block -1, NRP1-CendR mod -8 and MPTP counter 11.
For O=C(Nc1cccc(F)c1)N1CCCCN2[C@H](C1)[C@H](c1ccc(C#Cc3ccccc3)cc1)[C@@H]2CO the results were CFTR F508del cor 5.
O=C(Nc1ccc(Br)cc1)c1ccc(F)c(S(=O)(=O)NCc2cccs2)c1 was read as ATG4B inh -5, MPTP block 97*, SKN-1 block 1, NRP1-CendR mod -1 and MPTP counter 94*.
Screening CC(C)(C)c1ccc(NC(=O)COC(=O)c2ccc(NS(=O)(=O)c3ccc(F)c(F)c3)cc2)cc1 returned ATG4B inh -6, MPTP block 60*, SKN-1 block 1, NRP1-CendR mod -7 and MPTP counter 60*.
`CCOc1cc(NC(=S)NCC2CCCO2)c(OCC)cc1NC(=O)c1ccc(OC)cc1` (stereo not given) gave ATG4B inh -9, MPTP block 1, SKN-1 block -9 and NRP1-CendR mod -8.
For O=C(NC(NC(=S)Nc1ccc(Cl)cc1Cl)C(Cl)(Cl)Cl)c1cccc([N+](=O)[O-])c1 (stereo not given) the results were ATG4B inh 10, MPTP block 94*, SKN-1 block -1, NRP1-CendR mod 4 and MPTP counter 80*.
Screening Cc1cccc2cc(/C=N/NC(=O)c3ccccc3O)c(Cl)nc12 returned ATG4B inh 6, MPTP block 91*, SKN-1 block -7, NRP1-CendR mod -1 and MPTP counter 80*.
Screening Cc1nn(C)c(C(=O)NCc2ccc(Cl)cc2)c1Cl returned ATG4B inh 30, MPTP block 93*, SKN-1 block 1, NRP1-CendR mod 2 and MPTP counter 86*.
`Cc1ccc(-c2ccc([C@@H]3[C@@H](CO)N4C(=O)CN(S(=O)(=O)c5cccc(F)c5)C[C@H]34)cc2)cc1` gave CFTR F508del cor 2.
Screening CCc1ccc(OC)c(S(=O)(=O)Nc2ccc(Cc3ccncc3)cc2)c1 returned ATG4B inh -3, CFTR F508del cor 0, MPTP block 79*, SKN-1 block 16, NRP1-CendR mod -5 and MPTP counter 83*.
`C[C@@H]1CN([C@@H](C)CO)C(=O)c2cccc(NS(=O)(=O)c3ccc(Cl)cc3)c2O[C@@H]1CN(C)S(=O)(=O)c1cccs1` gave CFTR F508del cor 0.
COc1ccc(NC(=O)N(C)C[C@H]2OCCCC[C@@H](C)Oc3ccc(NC(=O)CCC(F)(F)F)cc3C(=O)N([C@H](C)CO)C[C@@H]2C)cc1 was read as CFTR F508del cor 0.
Screening O=C(/C=C/c1ccc(Cl)cc1Cl)NCCSc1ccccc1 returned ATG4B inh 40, MPTP block 96*, SKN-1 block 20, NRP1-CendR mod 6 and MPTP counter 92*.
`O=C(Nc1cc(S(=O)(=O)Nc2ccccc2Cl)ccc1O)c1sc2cc(Cl)ccc2c1Cl` gave ATG4B inh -8, MPTP block 94*, SKN-1 block -6, NRP1-CendR mod -5 and MPTP counter 3.
COc1ccc(NC(=S)Nc2ccc3snnc3c2)cc1 was read as ATG4B inh -2, CFTR F508del cor -2, MPTP block 73*, SKN-1 block -15, NRP1-CendR mod 3 and MPTP counter 79*.
Cc1ccc(NC(=O)CCC(=O)N/N=C/c2ccccc2O)cc1 was read as ATG4B inh 1, CFTR F508del cor 4, MPTP block 0, SKN-1 block 12 and NRP1-CendR mod 8.
Screening O=C(Nc1nnc(C(F)(F)F)s1)c1ccc(Br)s1 returned ATG4B inh 10, CFTR F508del cor -4, MPTP block 78*, SKN-1 block -7, NRP1-CendR mod 0 and MPTP counter 75*.
O=C(CNc1cccc(Cl)c1)NNC(=S)NCc1ccccc1 was read as ATG4B inh -6, CFTR F508del cor 1, MPTP block 2, SKN-1 block -1 and NRP1-CendR mod -4.
For Oc1ccccc1-c1cc(-c2cccc(F)c2)n[nH]1 the results were ATG4B inh 17, MPTP block 58*, SKN-1 block -1, NRP1-CendR mod -7 and MPTP counter 71*.
Screening O=C(COc1ccc(Cl)cc1)Nc1ncc([N+](=O)[O-])s1 returned ATG4B inh 1, CFTR F508del cor -1, MPTP block 95*, SKN-1 block -10, NRP1-CendR mod -6 and MPTP counter 103*.
O=[N+]([O-])c1cc(S(=O)(=O)Nc2cccc(C(F)(F)F)c2)ccc1-n1nnc2ccccc21 was read as ATG4B inh 12, MPTP block 92*, SKN-1 block 5, NRP1-CendR mod 2 and MPTP counter 84*.
Screening CC(=O)NS(=O)(=O)c1ccc(N=NN2CCCCCC2)cc1 returned ATG4B inh 0, CFTR F508del cor -1, MPTP block -2, SKN-1 block -7 and NRP1-CendR mod 3.
For O=C(NC(NC1CCS(=O)(=O)C1)C(Cl)(Cl)Cl)c1ccc(Br)cc1 (stereo not given) the results were ATG4B inh -1, MPTP block 91*, SKN-1 block 17, NRP1-CendR mod 4 and MPTP counter 102*.
`N=c1oc2cc(O)ccc2cc1C(=O)Nc1ccc(Br)cc1` gave ATG4B inh -9, CFTR F508del cor 4, MPTP block 61*, SKN-1 block 4, NRP1-CendR mod -50 and MPTP counter 78*.
`C[C@@H]1CN(C(=O)OC(C)(C)C)CCN1c1ccc(N2CCN(Cc3ccccc3)[C@@H](C)C2)c(C#N)c1` gave CFTR F508del cor 0.
